Reference: ChEMBL document CHEMBL1157539, “Thousands of chemical starting points for antimalarial lead identification” (Nature, 2010)

System: HepG2
Experiment: GSK_TCMDC: Percent inhibition of human HepG2 cell line. Test compounds present at 10uM.
Assay type: functional

Q: How did the Inhibition turn out when `O=C(Nc1ccc(Cn2ncc(N3CCCNCC3)c(Cl)c2=O)cc1)Nc1ccc(F)cc1[N+](=O)[O-]` was run?
A: Its Inhibition is 11%.

Q: `COc1ccc(-c2ccc(NC(=O)c3ccc(Cl)cc3)cc2)cc1CN(C)CCN(C)C.O=C(O)C(F)(F)F` was tested. Which Inhibition did it give?
A: Its Inhibition is 37%.

Q: With `CN1CCCC(CN2CCN(Cc3ccc(-c4ccc(-c5nc6ccccc6[nH]5)cc4)cc3)CC2)C1.O=C(O)C(F)(F)F` (stereo not drawn) as the compound, how does the Inhibition read?
A: The Inhibition was 69%.

Q: `Cc1nc(N)nc(N)c1OCc1cccc2ccccc12.Cl` was tested. Which Inhibition did it give?
A: Its Inhibition is 63%.

Q: With `CCc1c(CCNCCc2cccc(CCNCCc3ccc(OC)c(OC)c3CC)c2)ccc(OC)c1OC.Cl` as the compound, how does the Inhibition read?
A: The Inhibition was 100%.

Q: Which Inhibition does the source give for `CN1CCN(C(C(=O)NCc2cc(Cl)cc(Cl)c2)c2ccccc2-c2ccsc2)CC1` (stereo not drawn) here?
A: The Inhibition was 11%.

Q: How did the Inhibition turn out when `CCOc1ccccc1C1C(C(=O)C(C)(C)C)N2c3ccc(Br)cc3C=CC2C12C(=O)c1ccccc1C2=O` (stereo not drawn) was run?
A: Its Inhibition is 17%.

Q: How did the Inhibition turn out when `COc1ccc(CN2CCCN(Cc3cccc(C(=O)Nc4ccc(C)c(F)c4)c3)CC2)cc1.O=C(O)C(F)(F)F` was run?
A: The Inhibition was 49%.
